Inconclusive results are not listed. More than one record can exist for a structure, and the calls need not agree. A number with no mark means an inactive call. Calls of active or inactive are those of the source. The call rests on the fitted dose curve; in most records, active means well fitted curve in the direction sought with a large enough effect; inconclusive means small, poorly fitted or top-dose-only effect, or another doubt; inactive means no such curve, though single readings can be large; an effect the other way counts as inactive or inconclusive.
Tests used:
[1] = tested on: SKOV3; experiment: Primary qHTS to identify gynecologic anti-cancer compounds using libraries of approved drugs and bioactive compounds (AID 1345084); conditions: Gynecologic cancer cell panel viability, ATPlite luminescence, 48 h; series mostly up to 57.5 µM; further: nearly all actives have a fitted effect of over 55% in size
Summary of the method: (§1)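 Five-concentration response, 48 h; readout is ATP-driven luciferase luminescence.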

[2] = tested on: Tov-21-G; experiment: as above; conditions: Gynecologic cancer cell panel viability, ATPlite luminescence, 48 h; series mostly up to 57.5 µM
Summary of the method: as §1

[3] = tested on: Tov112D; experiment: as above; conditions: Gynecologic cancer cell panel viability, ATPlite luminescence, 48 h; series mostly up to 57.5 µM
Summary of the method: as §1

[4] = Drug repurposing screens with cells derived from glioblastoma tumor samples (AID 1345199); conditions: GBM patient neurospheres viability, ATP luminescence, 48 h; further: nearly all actives have a fitted effect of over 40% in size
Summary of the method: (§2)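 Four patient lines of CD133+ GBM neurospheres were screened at several concentrations; hits were retested in those lines plus three slower-growing GBM lines, using 48-hour treatment and ATP-based viability.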

[5] = tested on: astro; experiment: as above; conditions: viability, ATP luminescence, 48 h; series mostly up to 45.9 µM
Summary of the method: as §2

[6] = at 45.9 µM (top of the series), tumour line B
[7] = at 45.9 µM (top of the series), tumour line D
[8] = at 46.1 µM (top of the series), tumour line C
[9] = at 46 µM (top of the series), tumour line A
[10] = at 20 µM (top of the series), tumour line C
[11] = at 21.2 µM (top of the series), tumour line B
[12] = at 21.2 µM (top of the series), tumour line D
[13] = at 21.3 µM (top of the series), tumour line A
[14] = at 108 µM (top of the series), tumour line B
On the % scale 0 is the no-effect control and ±100 the full control effect; potency means the concentration at half of the fitted maximal effect.

CN1C(=O)c2ccccc2NC(=O)[C@]12O[C@@H]2c1ccccc1
Potency [1]: inactive
Potency [2]: inactive
Potency [3]: inactive

COC1C(O)C(OC2CCC3(C=O)C(CCC4C3CCC3(C)C(C5=CC(=O)OC5)CCC43O)C2)OC(C)C1OC1OC(CO)C(O)C(O)C1O (stereo not given)
Potency [1]: 708 nM (active)
Potency [2]: 631 nM (active)
Potency [3]: 316 nM (active)

CCC1C(C)=NN=C(c2ccc(OC)c(OC)c2)c2cc(OC)c(OC)cc21 (stereo not given)
activity, negative = cell killing [4, 6]: -16.7%
activity, negative = cell killing [4, 7]: -19%
activity, negative = cell killing [4, 8]: -6.07%

CC(N)Cc1ccc(O)cc1 (stereo not given)
activity, negative = cell killing [4, 6]: -3.82%
activity, negative = cell killing [4, 7]: -1.1%
activity, negative = cell killing [4, 9]: -18.1%
activity, negative = cell killing [4, 8]: 5.3%
Potency [5]: inactive

CCC1(C)CC(=O)NC(=O)C1
activity, negative = cell killing [4, 10]: -7.73%
activity, negative = cell killing [4, 11]: -6.36%
activity, negative = cell killing [4, 12]: -5.16%
activity, negative = cell killing [4, 13]: -9.96%
Potency [5]: inactive

C[C@]12CC[C@H]3[C@@H](CCC4=C(Cl)C(=O)CC[C@@]43C)[C@@H]1CC[C@@H]2O
activity, negative = cell killing [4, 6]: -16.4%
activity, negative = cell killing [4, 7]: -29.9%
Potency ([4]; tumour line A): 12.6 µM (active)

Oc1ccc2c3c1O[C@H]1[C@@H](O)CC[C@@]4(O)[C@@H](C2)N(CC2CCC2)CC[C@]314
activity, negative = cell killing [4, 6]: -15.8%
activity, negative = cell killing [4, 7]: -17.2%
activity, negative = cell killing [4, 9]: 7.3%
activity, negative = cell killing [4, 8]: -0.783%
Potency [5]: inactive

Cn1sc(Cl)cc1=O
activity, negative = cell killing [4, 6]: -15.7%
activity, negative = cell killing [4, 7]: -11.3%
activity, negative = cell killing [4, 9]: -21.6%
activity, negative = cell killing [4, 8]: -21.9%
Potency [5]: inactive

CC1CCC(C(C)C)C(OC(=O)c2ccccc2N)C1 (stereo not given)
activity, negative = cell killing [4, 8]: 13.8%
Potency ([4]; tumour line A): 12.6 µM (active)
Potency ([4]; tumour line B): 35.5 µM (active)

CCCCCCCCCC(=O)O[C@H]1CC[C@H]2[C@@H]3CCC4=CC(=O)CC[C@]4(C)[C@H]3CC[C@]12C
activity, negative = cell killing [4, 6]: -12.8%
activity, negative = cell killing [4, 7]: -20.9%
activity, negative = cell killing [4, 8]: -14.9%
Potency ([4]; tumour line A): 15.8 µM (active)

CCC1(c2ccccc2)C(=O)NC(=O)N(C)C1=O (stereo not given)
activity, negative = cell killing [4, 6]: -7.4%
activity, negative = cell killing [4, 7]: -10.2%
activity, negative = cell killing [4, 9]: -23%
activity, negative = cell killing [4, 8]: 7.87%
Potency [5]: inactive

O=[N+]([O-])c1ccccc1
activity, negative = cell killing [4, 6]: -3.33%
activity, negative = cell killing [4, 7]: -6.09%
activity, negative = cell killing [4, 9]: -9.64%
activity, negative = cell killing [4, 8]: -9.59%
Potency [5]: inactive

CN(C)[C@@H]1C(=O)C(C(N)=O)=C(O)[C@@]2(O)C(=O)C3=C(O)c4c(O)ccc(Cl)c4[C@@](C)(O)[C@H]3C[C@@H]12
activity, negative = cell killing [4, 10]: -1.9%
activity, negative = cell killing [4, 11]: -17.1%
activity, negative = cell killing [4, 12]: 7.37%
activity, negative = cell killing [4, 13]: -17.5%
Potency [5]: inactive

CCCC(=O)OC(C(Cl)(Cl)Cl)P(=O)(OC)OC (stereo not given)
activity, negative = cell killing [4, 6]: -9.86%
activity, negative = cell killing [4, 7]: -6.58%
activity, negative = cell killing [4, 9]: -3.23%
activity, negative = cell killing [4, 8]: 7.15%
Potency [5]: inactive

CC(C)CCC(=O)O[C@H]1CC[C@H]2[C@@H]3CCC4=CC(=O)CC[C@]4(C)[C@H]3CC[C@]12C
activity, negative = cell killing [4, 8]: -19.7%
Potency ([4]; tumour line A): 11.2 µM (active)
Potency ([4]; tumour line B): 22.4 µM (active)

CC(=O)Oc1ccc2c3c1O[C@H]1[C@@H](OC(C)=O)C=C[C@H]4[C@@H](C2)N(C)CC[C@@]341
activity, negative = cell killing [4, 6]: 1.1%
activity, negative = cell killing [4, 7]: -2.21%
activity, negative = cell killing [4, 8]: -13.5%
activity, negative = cell killing ([4]; at 99.2 µM (top of the series), tumour line C): -29.8%
activity, negative = cell killing [4, 14]: -14.9%
Potency [5]: inactive

Oc1cccc[c]1[Hg][Cl]
activity, negative = cell killing [4, 8]: -98.2%
Potency ([4]; tumour line A): 0.398 µM (active)
Potency ([4]; tumour line B): 0.562 µM (active)
Potency ([4]; tumour line D): 1 µM (active)
Potency [5]: 2.82 µM (active)

CCC(N)Cc1c[nH]c2ccccc12 (stereo not given)
activity, negative = cell killing [4, 6]: -19.3%
activity, negative = cell killing [4, 7]: -10.1%
activity, negative = cell killing [4, 8]: -22.2%
activity, negative = cell killing [4, 14]: -20.5%
activity, negative = cell killing ([4]; at 108 µM (top of the series), tumour line D): -20.7%
Potency ([4]; tumour line A): 31.6 µM (active)
Potency [5]: inactive

CNC(=O)OCC[N+](C)(C)C
activity, negative = cell killing [4, 6]: -5.85%
activity, negative = cell killing [4, 7]: -20%
activity, negative = cell killing [4, 9]: -22.4%
activity, negative = cell killing [4, 8]: -19.7%
Potency [5]: inactive

ClC1C(Cl)C(Cl)C(Cl)C(Cl)C1Cl (stereo not given)
activity, negative = cell killing [4, 6]: -3.31%
activity, negative = cell killing [4, 7]: -6.39%
activity, negative = cell killing [4, 9]: -20.5%
activity, negative = cell killing [4, 8]: -11%
Potency [5]: inactive

CCCC(C)(COC(N)=O)COC(=O)NC1CC1 (stereo not given)
activity, negative = cell killing [4, 6]: -5.97%
activity, negative = cell killing [4, 7]: -18%
activity, negative = cell killing [4, 9]: -25.6%
activity, negative = cell killing [4, 8]: -16.6%
Potency [5]: inactive

CCNCC(O)c1cccc(O)c1 (stereo not given)
activity, negative = cell killing [4, 10]: 5.83%
activity, negative = cell killing [4, 11]: -15.1%
activity, negative = cell killing [4, 12]: -23%
activity, negative = cell killing [4, 13]: -30.1%
Potency [5]: inactive

OC[C@@H](O)[C@H]1O[C@@H]2O[C@@H](C(Cl)(Cl)Cl)O[C@@H]2[C@H]1O
activity, negative = cell killing [4, 6]: -12.9%
activity, negative = cell killing [4, 7]: -1.55%
activity, negative = cell killing [4, 9]: -29.4%
activity, negative = cell killing [4, 8]: 7.8%
Potency [5]: inactive

— PubChem BioAssay (NCATS)
